{"source": "PubChem BioAssay AID1974", "about": "(The Scripps Research Institute Molecular Screening Center, 2009)", "note": "The whole screen tested about 300,000 compounds, of which about 3,200 (1.1%) were called active. For the sample, actives were picked, then their nearest neighbours and some compounds at random. A number with no mark means an inactive call.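 Rule for the calls: active = inhibition above the campaign mean inhibition plus 3 SD (cut at about 35% in these data); inactive = the rest.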"}
{"target": "Glutathione S-transferase omega-1 (Homo sapiens) (UniProt P78417)", "sequence (P78417 whole entry, looked up)": "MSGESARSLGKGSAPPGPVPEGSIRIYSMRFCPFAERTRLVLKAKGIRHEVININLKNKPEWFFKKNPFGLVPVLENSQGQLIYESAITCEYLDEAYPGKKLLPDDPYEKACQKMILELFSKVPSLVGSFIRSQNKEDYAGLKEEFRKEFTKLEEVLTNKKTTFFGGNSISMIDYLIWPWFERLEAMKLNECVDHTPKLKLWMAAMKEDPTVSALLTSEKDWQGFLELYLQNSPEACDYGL", "test": "inhibitors of recombinant GSTO1, primary screen, counter-screen for RBBP9 inhibitor project, biochemical, fluorescence polarization (AID 1974);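 note: 0% = GSTO1-1 with DMSO and 100% = wells lacking GSTO1-1 enzyme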", "conditions": "recombinant GSTO1, activity-based probe fluorescence polarization; at 5.96 µM; hits give high values"}
{"smiles": "Cc1cccc(N2C(=O)NC(=O)/C(=C\\c3cnn(-c4ccccc4)c3)C2=O)c1", "inhibition": "-2.05%"}
{"smiles": "CCOC(=O)c1c(N)n(Cc2ccccc2)c2nc3ccccc3nc12", "inhibition": "77.2% (active)"}
{"smiles": "CCNc1nc2[nH]c(=O)c3c(c2s1)OC(N)=C(C#N)C3c1cccs1", "note": "(stereo not given)", "inhibition": "40.5% (active)"}
{"smiles": "CCN1c2nc3c(C)cccn3c(=O)c2CC2(C(=O)N(C)C(=O)N(C)C2=O)C1C", "note": "(stereo not given)", "inhibition": "-4.29%"}
{"smiles": "O=C1NC(=O)N(CCc2ccc(F)cc2)C(=O)/C1=C/C=C/c1ccccc1", "inhibition": "-7.53%"}
{"smiles": "COc1cc(Cn2c(N)c(C(=O)NCc3ccco3)c3nc4ccccc4nc32)cc(OC)c1OC", "inhibition": "-1.75%"}
{"smiles": "O=C1NC(=O)N(c2ccccc2)C(=O)/C1=C/c1ccc([N+](=O)[O-])s1", "inhibition": "38.7% (active)"}
{"smiles": "O=C1NC(=O)N(Cc2ccco2)C(=O)/C1=C\\c1cccn1CCOc1ccccc1", "inhibition": "18.6%"}
{"smiles": "COc1cccc(N2C(=O)NC(=O)/C(=C\\c3cn(C)c4ccccc34)C2=O)c1", "inhibition": "-0.1%"}
{"smiles": "COc1cc2nc(N3CCN(C(=O)[C@@H]4CCCO4)CC3)nc(N)c2cc1OC", "inhibition": "3.62%"}
{"smiles": "O=C(O)COc1ccccc1/C=C1\\C(=O)NC(=O)N(CCC2=CCCCC2)C1=O", "inhibition": "41.1% (active)"}
{"smiles": "Cc1ccc(N2C(=O)NC(=O)C(CCc3ccncc3)(Cc3cccc(Cl)c3Cl)C2=O)cc1", "note": "(stereo not given)", "inhibition": "-2.83%"}
{"smiles": "CC(=O)Nc1ccccc1C(=O)OCC(=O)c1cccc2ccccc12", "inhibition": "-2.14%"}
{"smiles": "Cc1ccc(-n2c(-c3ccc([N+](=O)[O-])cc3)nc3ccccc3c2=O)cc1", "inhibition": "5.91%"}
{"smiles": "N#CC1=C(N)Oc2c(c(=O)oc3ccccc23)C1c1ccccc1OC(=O)c1cccs1", "note": "(stereo not given)", "inhibition": "-8.89%"}
{"smiles": "O=c1c2ccccc2nc(/C=C/c2ccco2)n1-c1ccccc1O", "inhibition": "-8.4%"}
{"smiles": "CCCCCCN=C(CC)c1c(O)n(CCCC)c(=O)[nH]c1=O", "inhibition": "-0.65%"}
{"smiles": "Cc1cc(C)cc(NC(=S)NC2CC3CCCC(C2)N3Cc2cccs2)c1", "note": "(stereo not given)", "inhibition": "0.82%"}
{"smiles": "CCN(CC)CCOC(=O)c1cc2cc(COC)ccc2o1", "inhibition": "0.13%"}
{"smiles": "CCOC(=O)c1c(N)n(CCN2CCOCC2)c2nc3ccccc3nc12", "inhibition": "-0.71%"}
